An excerpt weighted towards active compounds, which were near 7% of everything screened.
Integrin act MD: activates integrin-mediated alleviation for muscular dystrophy | alpha7betagal myoblasts, beta-gal FDG fluorescence, 48 h | 350,000 compounds, 0.064% hits | Potency, µM (top dose mostly 38.3 µM), for inactives: top-dose activation, hits mostly activators;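 note: potency is the fitted concentration of half-maximal effect; 100% = response of the positive control SU9516; nearly all actives have a fitted effect of over 60% in size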
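alpha7betagal+/- myoblasts (passage 13, 250/well) treated 48 h at 37C with compounds at 1:260 dilution of DMSO stock. Lysed, then beta-galactosidase activity read as FDG fluorescence (ex 480/em 540) after 30 min, with pre-read for autofluorescence.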
S2 tox: reduces viability in counter-screen for ATXN expression inhibitors; 400,000 compounds, 0.49% hits; S2 cells (HEK-293 line with an ATXN2-luciferase reporter) viability, CellTiter-Fluor protease fluorescence, 24 h; Potency, µM (series often up to 56.7 µM), usual class: cytotoxic; note: potency is the fitted concentration of half-maximal effect; nearly all actives have a fitted effect of over 40% in size
ATXN2 expr inh: reduces ATXN2 reporter expression in HEK-293 cells; HEK-293 ATXN2-luciferase reporter, luminescence, 24 h; Potency, µM (highest dose often 57 µM), inactives show at the highest dose activity change, negative = inhibition, actives largely listed as inhibitors; 360,000 compounds, 0.72% hits; note: potency is the fitted concentration of half-maximal effect; % is set by controls: 0 for no effect and ±100 for the full control effect; nearly all actives have a fitted effect of over 55% in size
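qHTS (up to 57 uM final) was run with 24 h compound exposure of reporter cells at 37 °C. Each well was multiplexed: SteadyGlo luminescence measured ATXN2-luciferase expression after a fluorogenic Gly-Phe-AFC viability readout (25 uM final).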
IL-1B inflam inh: inhibitors of inflammasome signaling (IL-1 beta secretion). activity change, % at 57.5 µM. 360,000 compounds, 4.7% hits. THP-1 LPS/ATP IL-1B secretion, AlphaLISA, 16 h; stronger effect = lower value; in the data active = activity change below about -50%; inconclusive = mostly about -30% to -49%; note: % is set by controls: 0 for no effect and ±100 for the full control effect
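THP-1 cells pretreated 1 hr with compounds (up to 57.5 uM final), then stimulated with LPS (250 ng/mL final) plus ATP (1.25 mM final); secreted IL-1B measured by AlphaLISA after 16 hr, decreased signal indicating inhibition.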
DRD3 antagonist: antagonists of human D3 dopamine receptor. P35462. D3R cells, DiscoveRx beta-arrestin luminescence, antagonist mode; stronger effect = lower value. max response, negative = inhibition, %. AID 652054. 360,000 compounds, 2.5% hits; in the data active = max response below about -50%; inconclusive = no clear call, values can overlap the other calls; note: % is set by controls: 0 for no effect and ±100 for the full control effect
Target sequence (P35462 whole entry, looked up): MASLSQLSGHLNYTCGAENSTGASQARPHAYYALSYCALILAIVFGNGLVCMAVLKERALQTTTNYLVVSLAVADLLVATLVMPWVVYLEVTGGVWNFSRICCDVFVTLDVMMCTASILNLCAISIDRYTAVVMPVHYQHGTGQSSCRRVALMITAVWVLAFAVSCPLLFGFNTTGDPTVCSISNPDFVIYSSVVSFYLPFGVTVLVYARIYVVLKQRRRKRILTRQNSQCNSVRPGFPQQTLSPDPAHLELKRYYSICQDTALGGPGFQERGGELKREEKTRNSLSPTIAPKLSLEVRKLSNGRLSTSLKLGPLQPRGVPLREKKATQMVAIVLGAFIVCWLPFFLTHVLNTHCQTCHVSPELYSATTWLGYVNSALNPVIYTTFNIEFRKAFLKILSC
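Cells plated overnight at 1500 cells/well, then exposed to library compounds with dopamine controls for 90 minutes at 37 degrees C. DiscoveRx reagent added for 30–60 minutes at room temperature; luminescence read, quantitative HTS format.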
DRD3 agonist: activates the human D3 dopamine receptor; P35462; D3R DiscoveRx beta-arrestin cells, luminescence, 90 min; max activation, %; 410,000 compounds, 0.58% hits; AID 652048; in the data active = max activation above about 30%; note: 0% is about no effect
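Cells at 1500/well, incubated overnight, then treated with pinned compounds (dopamine as control) for 90 min at 37 degrees C. DiscoveRx reagent added for 30 - 60 minutes at room temperature; luminescence read.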
Numbers without * were called inactive; [ ] = dose if it differs, or a comment. Unless noted, calls come from the whole dose curve; as a rule, active = well fitted curve in the direction sought with a large enough effect; inconclusive = small, poorly fitted or top-dose-only effect, or another doubt; inactive = no such curve, though single readings can be large; an effect the other way counts as inactive or inconclusive.

Results for O=C(NCCN1CCN(C(=O)c2cccs2)CC1)C(=O)Nc1ccc(Br)cc1 ?
Integrin act MD: 34.7%; S2 tox: inactive; ATXN2 expr inh: -20.2%; IL-1B inflam inh: -21.8; DRD3 antagonist: -25.4; DRD3 agonist: -0.5

What do the screens show for `CCCc1cc(-c2n[nH]c(C)c2-c2ccc(C(=O)OCC)o2)c(O)cc1O`?
Integrin act MD: -4.4%; S2 tox: inconclusive; ATXN2 expr inh: inconclusive; IL-1B inflam inh: 5.9; DRD3 antagonist: -26.6; DRD3 agonist: 35.4*

How did CCNC(=O)C1(C)CCCN(C(=O)c2ccnc(Cl)c2)C1 (stereo not given) do in these assays?
S2 tox: inactive; ATXN2 expr inh: 15.8%; IL-1B inflam inh: 8.7; DRD3 antagonist: 32.7; DRD3 agonist: 6.9

Results for O=C(O)c1c[nH]c2nccnc12 ?
Integrin act MD: 15.1%; S2 tox: inactive; IL-1B inflam inh: inconclusive; DRD3 antagonist: 6.8; DRD3 agonist: -3.0

How did C=CC(=O)N1C/C(=C/c2ccc(Cl)cc2)C(=O)/C(=C\c2ccc(Cl)cc2)C1 do in these assays?
Integrin act MD: -53.8%; S2 tox: 0.891µM*; ATXN2 expr inh: 2.82µM*; IL-1B inflam inh: -115.2*; DRD3 antagonist: inconclusive; DRD3 agonist: -13.9

What do the screens show for `CCN(CC)CCCNC(=O)CCC(=O)Nc1ccc2nc(N3CCCCC3)cc(C)c2c1`?
Integrin act MD: 0.0%; S2 tox: inactive; IL-1B inflam inh: 0.0; DRD3 antagonist: 3.2; DRD3 agonist: -7.6

What do the screens show for `COc1ccc(N=N/C(=C\O)C(=O)c2ccco2)cc1`?
Integrin act MD: -14.2%; S2 tox: inactive; ATXN2 expr inh: 3.0%; IL-1B inflam inh: -2.6; DRD3 antagonist: -7.4; DRD3 agonist: -1.5

What do the screens show for `CCOc1ccc(/C=C/C(=O)c2ccccc2)cc1`?
Integrin act MD: -12.3%; S2 tox: inconclusive; IL-1B inflam inh: inconclusive; DRD3 antagonist: 20.9; DRD3 agonist: 0.8

How did Cc1oc(-c2ccc(Cl)cc2)nc1CN1CCCC(C(=O)NCCc2ccc(Cl)cc2)C1 (stereo not given) do in these assays?
S2 tox: inconclusive; ATXN2 expr inh: -14.8%; DRD3 agonist: -17.4

Results for O=C1/C(=C/c2cccnc2)CC/C1=C\c1cccnc1 ?
Integrin act MD: -19.5%; S2 tox: inconclusive; ATXN2 expr inh: inconclusive; IL-1B inflam inh: -87.2*; DRD3 antagonist: -1.8; DRD3 agonist: -3.8

Results for CCCCCN1CC(=O)N2[C@@H](Cc3c([nH]c4ccccc34)C2(C)C)C1=O ?
Integrin act MD: 13.5%; S2 tox: inactive; ATXN2 expr inh: 20.6%; IL-1B inflam inh: 35.1; DRD3 antagonist: 3.7; DRD3 agonist: 2.4

What do the screens show for `Cc1c(C(C)C)c(=O)n(-c2ccc(S(=O)(=O)NCc3ccccc3)cc2)n1C`?
Integrin act MD: -33.9%; S2 tox: inconclusive; ATXN2 expr inh: -38.7%; IL-1B inflam inh: 0.0; DRD3 antagonist: 4.6; DRD3 agonist: 6.4

Results for CCN(C(=O)c1cccs1)c1nc(-c2ccc(OC)cc2)cs1 ?
Integrin act MD: -1.9%; S2 tox: inactive; ATXN2 expr inh: 35.9%; IL-1B inflam inh: -19.9; DRD3 antagonist: 14.7; DRD3 agonist: 14.7

How did CCOC(=O)C1=CCN(S(=O)(=O)c2cccc(Cl)c2)C1c1cccc(F)c1 (stereo not given) do in these assays?
S2 tox: inactive; ATXN2 expr inh: -16.6%; IL-1B inflam inh: inconclusive; DRD3 antagonist: -18.9; DRD3 agonist: -20.0

How did C#CCN(C[C@@H]1[C@@H](OC(=O)NCC2CCCCC2)[C@@H](OC(=O)NCC2CCCCC2)Cn2c(=O)ccc(=O)n21)S(=O)(=O)c1ccc(C)cc1 do in these assays?
Integrin act MD: -64.0%; S2 tox: 3.55µM*; ATXN2 expr inh: 3.55µM*; IL-1B inflam inh: -106.4*; DRD3 antagonist: -80.9*; DRD3 agonist: -7.2

What do the screens show for `O=C(/C=C/c1ccc2c(c1)OCO2)NCCSCc1ccc(Cl)cc1Cl`?
Integrin act MD: -21.0%; S2 tox: inactive; ATXN2 expr inh: -12.9%; IL-1B inflam inh: -74.4*; DRD3 antagonist: -9.9; DRD3 agonist: -5.0

What do the screens show for `CC(=O)Nc1cccc(-c2ccnc3c2CC(C(=O)Nc2ccc(C(C)C)cc2)O3)c1` (stereo not given)?
S2 tox: inconclusive; ATXN2 expr inh: inconclusive; IL-1B inflam inh: -51.0*; DRD3 antagonist: -19.1; DRD3 agonist: -0.8

What do the screens show for `CCc1nnc(NC(=O)CN2CCN(c3ccccc3F)CC2)s1`?
Integrin act MD: inconclusive; S2 tox: inactive; IL-1B inflam inh: 28.5; DRD3 antagonist: 2.4; DRD3 agonist: 0.9

How did CC1(C(=O)NS(=O)(=O)C2CC2)CCCN(C(=O)c2cccc(OC(F)(F)F)c2)C1 (stereo not given) do in these assays?
S2 tox: inactive; ATXN2 expr inh: 1.9%; IL-1B inflam inh: -63.8*; DRD3 antagonist: -5.4; DRD3 agonist: 6.0

What do the screens show for `Cc1nc2ccccc2n1/N=C/c1ccc([N+](=O)[O-])s1`?
Integrin act MD: -36.7%; ATXN2 expr inh: 21.2µM*; IL-1B inflam inh: inconclusive; DRD3 antagonist: 0.1; DRD3 agonist: 2.1

What do the screens show for `Cc1cc(Nc2cc(Cl)nc(Sc3ccc(NC(=O)C4CC4)cc3)n2)n[nH]1`?
S2 tox: inconclusive; ATXN2 expr inh: -34.7%

What do the screens show for `COc1ccc2cc3c(N)nn(C(=O)C4CCC(C(C)(C)C)CC4)c3nc2c1` (stereo not given)?
Integrin act MD: -17.2%; S2 tox: inactive; ATXN2 expr inh: 22.3%; IL-1B inflam inh: -86.0*; DRD3 antagonist: -13.6; DRD3 agonist: 3.8

Results for COc1ccc(C(=O)COc2ccc(F)cc2)c(O)c1C ?
Integrin act MD: -15.6%; S2 tox: inactive; ATXN2 expr inh: 1.5%[11.3 µM]; IL-1B inflam inh: -2.4; DRD3 antagonist: 7.8; DRD3 agonist: 0.4

What do the screens show for `COc1ccc(-c2nc(-c3ccc(O)cc3O)cs2)cc1OC`?
Integrin act MD: -4.4%; S2 tox: inactive; ATXN2 expr inh: 78.8%; IL-1B inflam inh: -67.4*; DRD3 antagonist: 46.6; DRD3 agonist: 38.6*

Results for Cc1cccnc1CCNCc1c(C(=O)N2C[C@@H](C)O[C@@H](C)C2)nc2ccc(Cl)cn12 ?
Integrin act MD: 17.6%; S2 tox: inactive; ATXN2 expr inh: -10.0%; IL-1B inflam inh: -7.5; DRD3 antagonist: -63.5*; DRD3 agonist: -10.2

Results for COc1ccc2c(c1)CC/C(=C\c1ccc(C)o1)C2=O ?
Integrin act MD: -13.7%; S2 tox: inconclusive; ATXN2 expr inh: 91.0%; IL-1B inflam inh: 0.0; DRD3 antagonist: -14.8; DRD3 agonist: 1.9

Results for COc1ccc(C2CC(c3ccccc3)=NN2c2ccc(S(N)(=O)=O)cc2)cc1 (stereo not given) ?
Integrin act MD: -52.7%; ATXN2 expr inh: -3.4%; IL-1B inflam inh: inconclusive; DRD3 antagonist: 13.3; DRD3 agonist: 3.2

What do the screens show for `O=C(COc1cccnc1[N+](=O)[O-])N1CCC(Cc2ccccc2)CC1`?
Integrin act MD: 11.1%; S2 tox: inactive; ATXN2 expr inh: -12.2%; IL-1B inflam inh: -67.5*; DRD3 antagonist: 3.7; DRD3 agonist: -4.3

Source: PubChem BioAssay (National Center for Advancing Translational Sciences (NCATS))
